This excerpt belongs to a sample that is enriched for hits.
Methyltransferases – Primary Screen for Target Class Profiling of Small Molecule Inhibitors of Methyltransferases; purified enzyme, MTase-Glo SAH luminescence; hits give low values; AID 1745853, 2022; 25,000 tested, 3.9% active; calls only at 40 µM; call rule not given here
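Each enzyme was reacted with SAM and its substrate, with compounds tested once at 40 uM; SAH formed was read by MTase-Glo luminescence.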
Calls only; n = inactive; + = active, no number.

SMILES | Methyltransferases
C=C1CC[C@H]2C(=C)CC[C@H]3C(=C)C(=O)O[C@@H]3[C@@H]12 | n
CC1(C(=O)NC2CCCC2)Cn2c(cc3ccccc32)C(=O)N1Cc1cccnc1 (centres undefined) | n
COc1cccc(CN2C(=O)c3cc4ccccc4n3CC2(C)C(=O)NCCCOC(C)C)c1 (centres undefined) | n
Cc1ccc(Cn2nc3n(CCC(C)C)c(=O)c4ccc(C(=O)NC5CCCC5)cc4n3c2=O)cc1 | n
CC1(C(=O)NC2CCCCCC2)Cn2c(cc3ccccc32)C(=O)N1Cc1ccccc1 (centres undefined) | n
Cc1cccc2nc(CNC(=O)c3cccc(C4CCNC4)c3)cn12 (centres undefined) | n
c1cc(NCCc2c[nH]c3ccccc23)cc(Nc2ccncc2)c1 | +
COc1cccc(CN2C(=O)c3nc4ccccc4n3CC2(C)C(=O)NC2CCCCCC2)c1 (centres undefined) | n
Cc1ccc(Cn2c(=O)c3ccccc3n3c(=O)n(CC(=O)NC4CCCCC4)nc23)cc1 | n
CN(C)CC1(O)CCC2(CCN(C(=O)c3nccc4ccccc34)CC2)CC1 | n
CCC(C)NC(=O)c1ccc2c(=O)n(C(C)C)c3nn(CC(=O)c4ccc(F)cc4)c(=O)n3c2c1 (centres undefined) | n
Clc1ccc(Cn2c(Cc3ccccc3)nc3ccccc32)cc1 | +
CCC(C)(C)C(=O)N1CCC2(CC1)N(C)C(=O)CS2(=O)=O | n
Cc1ccc(NC(=O)CSc2nnc3n(CC(C)C)c(=O)c4ccc(C(=O)NCC(C)C)cc4n23)cc1 | n
Cc1ncc2n1C(=O)N(C1CCN(CC3CC3)CC1)C2 | n
COc1ccc(CN2C(=O)c3cc(C(C)(C)C)nn3CC2(C)C(=O)NC2CCCCC2)cc1 (centres undefined) | n
CCOc1ccc(CCNC(=O)CCc2nnc3n(CCc4ccccc4)c(=O)c4ccccc4n23)cc1 | n
CCOC(=O)Cn1c(=O)oc2cc(S(=O)(=O)NCCc3ccc(Cl)cc3)ccc21 | n
CCOc1ccc(CN2C(=O)c3cc4occc4n3CC2(C)C(=O)NC2CCCCC2)cc1 (centres undefined) | n
COc1ccccc1NC(=O)Cn1nc2n(CCc3ccccc3)c(=O)c3ccccc3n2c1=O | n
CCOC(=O)c1cc2n(n1)CC(C)(C(=O)NCc1ccc(C)cc1)N(c1cccc(Cl)c1C)C2=O (centres undefined) | n
CN(C)CCCn1cc(C2=C(c3c[nH]c4ccccc34)C(=O)NC2=O)c2ccccc21 | +
CCN(CC)CCOc1ccc(Nc2ncc3cc(-c4c(Cl)cccc4Cl)c(=O)n(C)c3n2)cc1 | +
Cc1nn(-c2ccccc2)c2c1C(C)N(C1CCN([S+](=O)([O-])c3c(C)noc3C)C1)C2=O (centres undefined) | n
CC(C)C(=O)O[C@@H]1[C@@H](O)[C@@H](O[C@H]2O[C@H](CO)[C@@H](O)[C@H](O)[C@H]2O)O[C@H](CO)[C@H]1O | n
SMILES | Methyltransferases
CCN1CCN(C(=O)C2Cn3cccc3C(=O)N2C)CC1 (centres undefined) | n
Cc1cc2c(cc1Cl)N(C(=O)Nc1ccc(Oc3cccnc3C)nc1)CC2 | n
CC1(C)CN(C(=O)COc2ccccc2)CC(=O)N(Cc2ccccc2)C1 | n
COc1ccc(NC(=O)c2ccc3c(c2)N(C(=O)c2ccc(OC)cc2)CC3)cc1 | n
CC(C)Cn1c(=O)c2ccccc2n2c(SCC(=O)Nc3ccc(Cl)cc3)nnc12 | n
COC(=O)C1=COC(OC2OC(CO)C(O)C(O)C2O)C2C1C=CC2(O)CO (centres undefined) | n
COc1cc2c(cc1O)CC[C@H]1[C@@H]2CC[C@]2(C)[C@H](O)CC[C@@H]12 | +
Cc1cccc(CNC(=O)CCn2ccc3cc(S(=O)(=O)N4CCCCC4)ccc32)c1 | n
Cc1ccc(Cn2nc3n(C)c(=O)c4ccc(C(=O)NC5CCCC5)cc4n3c2=O)cc1 | n
Oc1ccc(Nc2nc(-c3ccc(Cl)cc3)cs2)cc1 | n
O=C1NC2CCCCN2C12CCN(CCCN1c3ccccc3CCc3ccc(Cl)cc31)CC2 (centres undefined) | +
Cn1ccc(C(=O)NCc2nnc3n2C(C(=O)NCC2CC2)CC3)n1 (centres undefined) | n
COc1ccc(N2CCN(C(=O)c3ccc4c(=O)nc5c(-c6ccccc6F)n[nH]n5c4c3)CC2)cc1 | n
CN1C[C@@H]2CC[C@H](CC1=O)N2C(=O)c1cnn2cc(CCO)cnc12 | n
COc1ccc(CN2C(=O)c3cc(-c4ccccc4)nn3CC2(C)C(=O)NCc2ccccc2)cc1OC (centres undefined) | n
COc1cc(C2Oc3c(OC)cc(/C=C/C(=O)OC4CC(O)(C(=O)O)CC(O)C4O)cc3C2CO)ccc1O (centres undefined) | +
CCCCN(CC)CCN1C(=O)c2cc3sc(CC)cc3n2CC1(C)C(=O)NC1CCCCC1 (centres undefined) | n
